Screening data from PubChem.
Shiga toxin inh – A qHTS for Small Molecule Inhibitors of Shiga Toxin; Vero cells, Shiga toxin protein synthesis inhibition reporter; inhibition, % at 38.7 µM; actives 9.2% (n = 290,000); in the data active = inhibition mostly above about 28%, no sharp cut-off; inactive = mostly below about 43%; note: 0% is about no effect
HCMV antiviral – qHTS Assay for inhibitors of the human cytomegalovirus (HCMV); HFF cells, HCMV-luciferase reporter, 72 h; stronger effect = lower value; actives 4.5% (n = 410,000); activity change, negative = inhibition, % at 57.5 µM; in the data active = activity change below about -60%; inconclusive = no clear call, values can overlap the other calls; inactive = above about -39%; note: % is set by controls: 0 for no effect and ±100 for the full control effect
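Screen run at 2 compound doses on HFFs infected with reporter HCMV, MOI 1 PFU/cell. Luciferase activity from cell lysates at 72 h post infection gave inhibition relative to buffer-only and Salinomycin wells.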
Pf growth 48h – Primary qHTS for delayed death inhibitors of the malarial parasite plastid, 48 hour incubation | actives 5.9% (n = 310,000) | P. falciparum luciferase growth in erythrocytes, 48 h | Potency, µM (doses to about 28.7 µM), inactives show top-dose activity change, negative = inhibition, most hits filed as inhibitors; note: potency is the fitted concentration of half-maximal effect; % is set by controls: 0 for no effect and ±100 for the full control effect
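Here the parasites carry a stable luciferase gene and grow inside erythrocytes in Albumax-based RPMI medium with compound for one erythrocytic cycle. Activity is scored as loss of luminescent signal.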
Pf growth 96h – Primary qHTS for delayed death inhibitors of the malarial parasite plastid, 96 hour incubation | P. falciparum luciferase reporter growth, 96 h | Potency, µM (titrated, usually from 28.7 µM), for inactives: at the highest dose activity change, negative = inhibition, usual class: inhibitors | actives 6.9% (n = 320,000); note: potency is the fitted concentration of half-maximal effect; % is set by controls: 0 for no effect and ±100 for the full control effect
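P. falciparum expressing integrated firefly luciferase, in erythrocytes at 2% hematocrit, 0.05% parasitemia, incubated with compounds 96 h at 37 C, 5% CO2. Growth inhibition read as loss of luminescence; two-generation exposure targets delayed-death apicoplast inhibitors.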
HCV inh – qHTS Assay for Inhibitors of Hepatitis C Virus (HCV) | AID 651820, 2012 | actives 3.4% (n = 340,000) | Potency, µM (top dose mostly 41.8 µM), without a hit: top-dose activity change, negative = inhibition, usual class: inhibitors | Huh7.5.1 HCVcc-Cre infection, luciferase reporter, 44 h; note: potency is the fitted concentration of half-maximal effect; % is set by controls: 0 for no effect and ±100 for the full control effect
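HCVcc-Cre virus at an moi near 0.5 was added right after compound to cells cultured 4 h from seeding (1,000 cells/well). Luciferase activity was determined 44 h later, 15 min after substrate addition at RT.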
Cycloheximide cs – Cycloheximide Counterscreen for Small Molecule Inhibitors of Shiga Toxin. cell reporter, cycloheximide protein synthesis inhibition counterscreen. max response, %. actives 12% (n = 300,000). AID 2314, 2010; in the data active = max response mostly above about 13%, no sharp cut-off; inactive = mostly below about 14%; note: read at 38.3 µM for the half of the compounds with a filed dose; 0% is about no effect
* marks the source's active call; other numbers are inactive results; i = inactive; ? = inconclusive; . = no result given; + = active, no number; [ ] = remark or other dose. A selection: hits, their analogues and other compounds. The true share with any hit is near 21%. Unless noted, calls come from the whole dose curve; as a rule, active = well fitted inhibition curve with a large enough effect; inconclusive = small, poorly fitted or top-dose-only effect, or another doubt; inactive = no such curve, though single readings can be large or run the other way.

SMILES | Shiga toxin inh | HCMV antiviral | Pf growth 48h | Pf growth 96h | HCV inh | Cycloheximide cs
CCCCCCCc1ccc(-c2ccc(O)cc2)nc1 | 81* | -22 | ? | 6% | -1% | 31*
COc1ccc(/C=C2\SC(=S)N(CCCC(=O)Nc3cccc(C(=O)O)c3)C2=O)cc1OC | -28 | -8 | ? | ? | 12% | -5
O=C(CN1C(=O)C2CCCCC2C1=O)Nc1cc([N+](=O)[O-])ccc1F (stereo unspecified) | . | 5 | ? | -20% | 12% | .
Cc1ccc2[nH]c(=O)c(CN(CCO)Cc3nnnn3CCc3ccccc3)cc2c1 | -2 | -11 | 8% | 8.3µM* | 6% | -2
Cc1cccc(NC(=O)CSc2cc(C)c(C#N)c3nc4ccccc4n23)c1 | 3 | 16 | ? | 32% | 3% | -2
COc1ccc(C)cc1NC(=O)n1ncc2c(C)cccc21 | -1 | -4 | 23% | ? | -16% | 6
CC(C)(C)C(=O)Cn1ncc(N2CCCC2)c(Br)c1=O | 138* | 67 | 125% | 276% | -4% | 36*
COc1ccc(CCn2c(N)c(S(=O)(=O)c3cccs3)c3nc4ccccc4nc32)cc1OC | -8 | . | 9.3µM* | ? | ? | 9
Cc1ccc2nc3c(cc(C(=O)NCC4CCCO4)c(=N)n3CC3CCCO3)c(=O)n2c1 (stereo unspecified) | -5 | . | 45% | 54% | 10% | -3
CC(C)Sc1nnc(NC(=O)C2CC2)s1 | + | 54 | 47% | 35% | 6% | 35*
CC(=O)Nc1cccc(NC(=O)CC2(C)N=C(c3cccc(Br)c3)N(C)O2)c1 (stereo unspecified) | . | -13 | . | . | . | .
COc1cccc(N/C=C/C(=O)c2ccc(OC)c(OC)c2)c1 | 46* | 28 | -15% | ? | ? | 27*
CCN1CCN(C(=O)c2cccc(OC3CCN(S(=O)(=O)N(C)C)CC3)c2)CC1 | 16 | 29 | 1% | 11% | 3% | 27*
Nc1c(C(=O)Nc2ccc(Cl)cc2)sc2nc3c(cc12)N1CCC3CC1 | . | -86* | . | . | . | .
CC(=O)c1ccc(NC(=O)COc2ccc3c(c2)OCO3)cc1 | 4 | -8 | 25% | ? | 1% | 19*
COc1ccc(NC(=O)N2CCCc3ccccc32)cc1OC | 55 | 18 | 16% | -20% | 13% | 16*
CN(C)S(=O)(=O)c1ccc(-c2csc(-c3cccnc3)n2)cc1 | 21 | 0 | ? | ? | 4% | 19
Cc1cc(C(C)(C)C)oc1C(=O)N(CC(=O)NC1CCCC1)Cc1ccccc1Cl | 1 | -28 | ? | 9.3µM* | ? | 6
Cc1ccc(NC(=O)CN(C)C(=O)Cn2ncc(Cl)c(Cl)c2=O)cc1 | -32 | -100* | -10% | 7% | 3.2µM* | -9
CCN1CCCC1CNc1ccc(S(C)(=O)=O)cc1[N+](=O)[O-] (stereo unspecified) | -6 | 36 | -2% | 0% | -1% | -4
Cc1nc(Nc2nc(CSc3ccc(Cl)cc3)cc(=O)[nH]2)nc2ccccc12 | -15 | -17 | 0% | ? | 5% | 7
Cc1csc(-c2cccnc2)n1 | 12 | ? | -3% | 11% | -80% | -2
O=C(Nc1ccccc1)c1ccc(=O)n(Cc2cccc(Cl)c2)c1 | -8 | -35 | ? | -3% | ? | -2
CCCNC(=O)C(=O)NCC(c1ccc2c(c1)OCO2)N1CCN(c2ccc(F)cc2)CC1 (stereo unspecified) | -7 | -17 | -23% | -8% | ? | -7
C/C=C(\C)C(=O)OC1c2c(ccc3ccc(=O)oc23)OC(C)(C)C1OC(C)=O (stereo unspecified) | -2 | -32 | 8.3µM* | ? | -9% | -2
SMILES | Shiga toxin inh | HCMV antiviral | Pf growth 48h | Pf growth 96h | HCV inh | Cycloheximide cs
Cc1ccc(C(=O)N(CC(=O)NC2CCCCC2)c2ccccc2C)s1 | -13 | -39 | -21% | ? | ? | -1
CCOc1ccc(-n2c(SCC(=O)NC)nnc2-c2ccco2)cc1 | -8 | -25 | 8% | 31% | 17% | -2
CC1(c2ccccc2)NC(=O)N(CC(=O)Nc2nc(-c3ccccn3)cs2)C1=O (stereo unspecified) | . | 4 | -80% | ? | ? | .
CCOC(=O)CC1C(=O)NCCN1C(=O)c1c(Cl)cccc1Cl (stereo unspecified) | -5 | -6 | . | 25% | 10% | -2
Cc1ccccc1CSc1nc2ccccc2c(=O)n1C | . | ? | 9.3µM* | ? | 1% | .
COc1ccc(NC(=O)c2c(NCc3ccc(C)o3)sc3c2CCC(C)C3)c(OC)c1 (stereo unspecified) | . | -35 | . | . | . | .
Brc1ccsc1-c1csc(-c2ccncc2)n1 | 87* | 23 | . | ? | ? | 43*
O=C(CCN1C(=O)/C(=C\c2cccc(Br)c2)SC1=S)NCCCN1CCOCC1 | 1 | ? | ? | -3% | ? | -3
Cc1ccc(OCc2ccc(C(=O)O)o2)cc1C | 69* | 9 | 138% | ? | 12% | 71*
CCOc1ccc(NC(=O)C(=S)NC2CCCCC2)cc1 | 37 | -7 | 18% | 8% | 3% | 22*
COc1ccc(N2CCN(C(=O)c3ccc(-n4nc(C)cc4C)cc3)CC2)cc1 | 22 | 35 | -13% | 8% | -24% | -2
O=c1c2ccccc2[nH]c2ccccc12 | 3 | 16 | 1.7µM* | 1.5µM* | ? | 0
COc1ccc2c(c1)CC/C(=C/c1ccco1)C2=O | 120* | 32 | 247% | 0% | -1% | 56*
COc1ccc([C@H]2CC(=O)C[C@@H](CCn3cc(-c4nccn4C)nn3)O2)cc1 | . | -5 | . | . | . | .
CCOC(=O)c1cc2c(=O)n3ccccc3nc2n(CCOC)c1=NC(=O)c1cc2ccccc2o1 | . | 4 | . | . | . | .
CC(=O)c1ccc(NC(=O)Nc2ccc3c(c2)nc(C)n3C)cc1 | 81* | -24 | ? | 24% | -6% | 34*
CCN(CC)c1ccc(/C=N/NC(=S)NCc2ccccc2)c(O)c1 | -7 | -63* | 0% | ? | -28% | -6
Cc1cccc(C2c3[nH]c4ccccc4c3CCN2C(=O)CN2CCOC2=O)n1 (stereo unspecified) | 19 | 34 | 28% | ? | -4% | -7
O=C(COc1cccc(C(F)(F)F)c1)NNC(=O)Cc1ccc(S(=O)(=O)N2CCOCC2)s1 | . | 35 | 13µM* | ? | -4% | .
CC(=O)c1cccc(N(C(=O)CS(=O)CC(=O)Nc2ccc(F)cc2)C(C(=O)NC2CCCCC2)c2ccc(C)o2)c1 (stereo unspecified) | -11 | -20 | ? | 4.1µM* | -8% | -1
CC(=O)Nc1ccc(NC(=O)C(Cc2ccccc2)NS(=O)(=O)c2ccc3c(c2)oc(=O)n3C)cc1 (stereo unspecified) | . | 8 | . | . | . | .
COc1ccccc1C(=O)Nc1ccnn1C1CCN(C/C=C/c2ccc(F)cc2)CC1 | -6 | 4 | 12µM* | -13% | ? | -4
COc1ccc(-c2csc3ncnc(NCCO)c23)cc1 | . | -87* | -17% | 0% | ? | -4
